For 57 compounds, inhibition results are on record in PubChem BioAssay AID606 (Columbia University Molecular Screening Center, 2007).

Fewer than 10 of roughly 52,000 compounds were called active. A selection follows. A number with no mark means an inactive call.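 The calls were made as follows: active = IC50 under 40 µM in the dose-response test; inactive = IC50 of 40 µM or more, or never dose-tested.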

The target of this assay is Tyrosine-protein phosphatase non-receptor type 22 (Homo sapiens) (UniProt Q9Y2R2). In words: inhibition of human PTPN22 tyrosine phosphatase – biochemical, DiFMUP fluorescence, recombinant catalytic domain, 10 µM, primary screen (AID 606). The note with it: recombinant LYP catalytic domain, at 10 µM, active compounds read high.
Sequence of Tyrosine-protein phosphatase non-receptor type 22 (Homo sapiens) (Q9Y2R2 whole entry, looked up, the tested form may be a part): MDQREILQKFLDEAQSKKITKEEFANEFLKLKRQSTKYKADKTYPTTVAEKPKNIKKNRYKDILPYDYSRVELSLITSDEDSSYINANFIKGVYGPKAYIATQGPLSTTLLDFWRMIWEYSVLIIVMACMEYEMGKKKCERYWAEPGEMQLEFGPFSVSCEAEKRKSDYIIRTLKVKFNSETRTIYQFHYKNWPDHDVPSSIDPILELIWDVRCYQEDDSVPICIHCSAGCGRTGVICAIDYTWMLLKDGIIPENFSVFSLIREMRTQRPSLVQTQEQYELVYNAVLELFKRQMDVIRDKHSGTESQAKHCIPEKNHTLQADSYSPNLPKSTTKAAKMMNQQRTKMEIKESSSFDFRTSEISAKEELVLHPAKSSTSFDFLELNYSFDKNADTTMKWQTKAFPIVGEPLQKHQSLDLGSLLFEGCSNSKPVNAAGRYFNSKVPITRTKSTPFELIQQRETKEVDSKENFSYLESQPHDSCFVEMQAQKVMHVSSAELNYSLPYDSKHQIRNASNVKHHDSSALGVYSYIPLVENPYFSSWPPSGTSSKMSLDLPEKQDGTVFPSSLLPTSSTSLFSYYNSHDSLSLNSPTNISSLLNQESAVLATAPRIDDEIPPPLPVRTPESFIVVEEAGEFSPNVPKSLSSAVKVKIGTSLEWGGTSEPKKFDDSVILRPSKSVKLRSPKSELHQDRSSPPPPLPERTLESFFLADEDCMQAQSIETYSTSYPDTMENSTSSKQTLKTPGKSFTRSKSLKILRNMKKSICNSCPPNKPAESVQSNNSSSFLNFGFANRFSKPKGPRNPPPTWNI
The inhibition is the drop in the measured response relative to a control, in per cent. `COc1ccccc1-n1c(CNc2c(C)cccc2C)nnc1SCC(=O)N1CCOCC1`: the inhibition was 19.1%. On to `Cc1ccc(-n2c(N)c(C(=O)N3CCOCC3)sc2=S)cc1`, for which the inhibition was 15.3%.

For the compound `O=C1CC(c2ccc3c(c2)OCO3)Sc2nc3ccccc3n21` (configuration not stated), the inhibition is 11.4%. To `CCCCN(CCCC)Cc1ccc(N)cc1` belongs 3.2%; to `COc1ccccc1OCc1nc(C#N)c(N2CCC(C(N)=O)CC2)o1`, 6.04%. With `COc1nc(Nc2ccc(-c3nc4ccccc4o3)cc2)nc(N2CCOCC2)n1` the figure was 9.06%; with `O=C(C1CCN(S(=O)(=O)c2cccc3cccnc23)CC1)N1CCc2ccccc21`, 2.25%; with `CCCCn1c(SCC(=O)N2CCCCC2)nc2cc(S(N)(=O)=O)ccc21`, 17.2%. To `C=CCNc1nc(NCCN2CCOCC2)nc(OC)n1` belongs 7.44%; to `COC(=O)c1c(NC(=O)CC2SCC(C(=O)OC)NC2=O)sc2c1CCCC2` (configuration not stated), -6.67%. Consider `Cc1onc(-c2ccccc2)c1C(=O)Nc1nc(-c2ccc(F)c(F)c2)cs1`, for which the inhibition was 13.4%. On to `CN(C)S(=O)(=O)N1CCN(CC(O)COc2ccc(C(=O)c3ccccc3)cc2)CC1` (configuration not stated), for which the inhibition is 10.5%. Take `CCOC(=O)N1CCN(Cc2nc3c(c(=O)n(C)c(=O)n3C)n2Cc2cccc3ccccc23)CC1`: the inhibition is 7.1%. With `Nc1c(S(=O)(=O)c2cccs2)c2nc3ccccc3nc2n1/N=C/c1cccc(O)c1` the figure was 13.6%; with `O=C(NCc1ccco1)C1CCCN(S(=O)(=O)c2ccc(-n3cnnn3)cc2)C1` (configuration not stated), 12%; with `CC(=O)OCP(C)(=O)COC(C)=O`, 5.43%. Take `CCN(CC)CCOC(=O)c1ccc(N=CC2=C(O)CC(C)(C)CC2=O)cc1`: the inhibition is 4.23%. To `Cc1c(N2C(=O)C(C)SC23C(=O)Nc2ccccc23)c(=O)n(-c2ccccc2)n1C` (configuration not stated) belongs 4.85%; to `COc1ccc(C)cc1NC(=O)C1CCCN1S(=O)(=O)c1ccc2c(c1)CCC(=O)N2` (configuration not stated), 12%. In the case of `CCN(CC)c1ccc(NC(=O)c2ccco2)c(C)c1`, the inhibition was 15.3%. With `CCc1ccc2[nH]c(=O)c(CN(CCN(C)C)C(=O)Nc3ccccc3OC)cc2c1`, the inhibition was -7.1%. To `CCOC(=O)C1CCN(C(=O)CN(C)S(=O)(=O)c2cc(C)ccc2OC)CC1` belongs -35.9%; to `CCC12CC3CC(C1)CC(C(=O)Nc1nn[nH]n1)(C3)C2`, 11.3%; to `CCN1C(=O)c2cccc3c(S(=O)(=O)Nc4c(C)n(C)n(-c5ccccc5)c4=O)ccc1c23`, -6.68%. To `COC(=O)C1=C(C)NC(=O)CC1c1cccc(OC)c1OC` (configuration not stated) belongs -0.77%; to `Cn1c(SCC(=O)Nc2ccc3c(c2)oc2ccccc23)nnc1-c1ccccc1`, -0.68%.

Regarding `CCCC(=O)C1=C(c2ccccc2)C(C#N)(C#N)C(C#N)=C1N`, the inhibition is 12%. With `Cc1ccc(N(CC(=O)Nc2ccc(S(=O)(=O)N3CCOCC3)cc2)S(C)(=O)=O)cc1C` the figure was 5.91%; with `CCOC(=O)CSc1nc2c(c(=O)[nH]c(=O)n2C)n1CCc1ccccc1`, 12%; with `CC(=O)NC12CC3CC(C1)CC(C(=O)OCC(=O)Nc1ncc(Cl)c(C)c1Cl)(C3)C2`, 3.56%.

`O=C1c2ccccc2S(=O)(=O)N1CC(O)COc1ccc(Cl)cc1` (configuration not stated): the inhibition was 5.66%. With `CCCCCC(=O)Nc1ccc(N2CCN(S(C)(=O)=O)CC2)cc1` the figure was 8.48%; with `CCn1cc(C(=O)NCc2ccco2)c(=O)c2cc(S(=O)(=O)N3CCC(C)CC3)ccc21`, 2.74%; with `COC(=O)CSc1nc2c(c(=O)n(C)c(=O)n2C)n1CCCc1ccccc1`, 4.4%. With `CCN1C(=O)c2cccc3c(S(=O)(=O)NCCCN4CCOCC4)ccc1c23` the figure was 8.51%; with `Cc1cc(NC(=O)COc2cccc(C)c2C)no1`, 11.1%.

Regarding `Cn1c(SCC(N)=O)nnc1C1CCN(C(=O)NCc2ccccc2)CC1`, the inhibition was 11.9%.

Consider `CCOC(=O)c1ccc(-c2n[nH]c(=O)c3ccccc23)cc1`, for which the inhibition is -0.81%. With `Cc1ccc2c(c1)N(CC(=O)NCc1cccs1)C(=O)CO2` the figure was 7.47%; with `O=C(OCN1C(=O)c2ccccc2C1=O)c1cccs1`, 8.67%. `O=C(NCCCc1ccccc1)C1CCN(c2nnc(-n3cccc3)s2)CC1`: the inhibition is 1.14%. To `Cn1c(=O)c2cc(S(=O)(=O)N3CCN(c4cccc(C(F)(F)F)c4)CC3)ccc2n(C)c1=O` belongs 3.54%; to `CCn1c(COc2cccc(C)c2)nnc1SCC(=O)Nc1cccc(C(=O)O)c1`, 7.81%; to `O=C(CCS(=O)(=O)Cc1ccccc1)N1CCN(Cc2ccccc2)CC1`, -7.91%.

Regarding `Cc1cc(Nc2cccc(Cl)c2)n2ncnc2n1`, the inhibition was -9.28%. For the compound `COc1ccc(C(=O)NC2(C(F)(F)F)N=C3SCCN3C2=O)cc1` (configuration not stated), the inhibition is 96.1%.

For `CCOC(=O)N1CCC(n2c(=S)[nH]c3cc(OC)c(OC)cc3c2=O)CC1`, the inhibition is -14.3%. `COc1cc2c(cc1OC)CN(C(=O)Cc1ccc(OC)c(S(=O)(=O)N3CCOCC3)c1)CC2`: the inhibition was 1.37%. Turning to `CCOc1cc(C#N)c(NC(=O)c2ccco2)cc1OCC`, the inhibition was 7.92%. Turning to `Cn1nc(-c2ccc(C(=O)Nc3cccnc3)cc2)c2ccccc2c1=O`, the inhibition is 13.4%. With `Cc1ccnc(NC(=O)Nc2cccc(F)c2)c1` the figure was -13.1%. In the case of `O=c1c2cc(N3CCOCC3)ccc2[nH]c(=S)n1CCCN1CCCCC1`, the inhibition is 7.14%.

For `COCCn1nnnc1C(c1ccc(OC)cc1OC)N1CCN(c2ccccc2)CC1` (configuration not stated), the inhibition is 7.1%. `COCCN(CCOC)C(=O)c1c[nH]c2ccc(S(=O)(=O)N(C)c3ccc(F)cc3)cc2c1=O`: the inhibition was -2.71%. As for `C/C=C/c1ccc(OCCCCN2C(=O)NC(C)(C)C2=O)c(OC)c1`, the inhibition is 0.22%. Regarding `CCOC(=O)c1cc2c(=O)n3cccc(C)c3nc2n(Cc2ccco2)c1=NC(=O)c1cccnc1`, the inhibition was 12.3%. On to `CCC(C)NC(=O)CN(c1ccc(OC)cc1)S(=O)(=O)c1ccc(NC(C)=O)cc1` (configuration not stated), for which the inhibition is -3.53%.
